Bioassay records: PubChem, National Center for Advancing Translational Sciences (NCATS)
Shown are actives, neighbours in structure and some others; about 1.4% of the full set was active somewhere.
Tb PYK inh: blocks Trypanosoma brucei pyruvate kinase; TbPYK enzyme, Kinase-Glo Plus ATP luminescence, 45 min; hit rate 0.12% among 410,000; Q57TT1; Potency, µM (highest dose often 76.8 µM), for inactives: top-dose activity, negative = inhibition, usual class: inhibitors; further: nearly all actives have a fitted effect of over 50% in size
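Assay buffer: 50 mM TEA pH 7.2, 100 mM KCl, 10 mM MgCl2, 0.05% BSA, 0.01% Tween-20. Pyruvate kinase from T. brucei plus substrate met compound, then ADP (130 uM final). Luminescence was read post 45 min RT.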
AmpC inh detg: AmpC beta-lactamase inhibition with detergent present; P00811; AmpC hydrolysis of nitrocefin, absorbance 480 nm, 0.01% Triton; Potency, µM (doses to about 114 µM), without a hit: at the top dose activity change, negative = inhibition, actives largely listed as inhibitors; hit rate 0.041% among 370,000; AID 485294;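 further: 0% = no-compound wells and -100% = no-enzyme wells; nearly all actives have a fitted effect of over 25% in size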
Target sequence (P00811 whole entry, looked up): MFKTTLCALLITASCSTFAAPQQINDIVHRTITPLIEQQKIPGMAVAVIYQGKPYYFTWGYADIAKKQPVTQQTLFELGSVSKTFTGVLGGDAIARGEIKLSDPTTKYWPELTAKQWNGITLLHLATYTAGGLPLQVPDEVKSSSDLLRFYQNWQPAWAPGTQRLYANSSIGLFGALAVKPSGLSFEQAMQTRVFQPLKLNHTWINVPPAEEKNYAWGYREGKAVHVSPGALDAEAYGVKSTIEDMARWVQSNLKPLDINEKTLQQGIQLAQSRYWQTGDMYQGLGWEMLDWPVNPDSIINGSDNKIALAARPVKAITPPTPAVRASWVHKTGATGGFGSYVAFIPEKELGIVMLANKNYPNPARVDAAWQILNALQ
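20 mM phosphate pH 7.0 + 0.01% (detergent screen) or 0.0001% Triton X-100; 5.3 nM AmpC reagent; cpd preinc 15 min RT; nitrocefin (800 uM stock) to start; A480 q20 s × 4 min; Activity was normalised to no-enzyme and no-compound control wells.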
AmpC inh no detg: AmpC beta-lactamase inhibition without detergent; hit rate 0.52% among 330,000; Potency, µM (titrated, usually from 57.1 µM), without a hit: at the top dose activity change, negative = inhibition, most hits filed as inhibitors; P00811; AmpC nitrocefin hydrolysis, absorbance 480 nm, 0.0001% Triton;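 further: plate controls were no compound for no effect and no enzyme for full effect; nearly all actives have a fitted effect of over 20% in size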
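20 mM phosphate pH 7.0 + 0.01% (detergent screen) or 0.0001% Triton X-100; 5.3 nM AmpC reagent; cpd preinc 15 min RT; nitrocefin (800 uM stock) to start; A480 q20 s × 4 min; Activity was normalised to no-enzyme and no-compound control wells.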
LmPK inhibitor: inhibitors of Leishmania mexicana pyruvate kinase; hit rate 0.37% among 290,000; Potency, µM (highest dose often 57.5 µM), without a hit: top-dose activity change, negative = inhibition, hits mostly inhibitors; purified LmPK, Kinase-Glo ATP luminescence, 1 h; AID 1721; Q27686
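ATP generated from ADP (0.1 mM) and PEP (0.5 mM) by 0.1 nM LmPK over 1 h at room temperature (pH 7.2 imidazole buffer) was detected by coupled luciferase luminescence. Values were normalized to uninhibited and no-enzyme wells.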
FBPA Giardia inh: Giardia lamblia aldolase inhibition. A8B2U2. purified Giardia FBPA. Potency, µM (highest dose often 59.6 µM), for inactives: at the top dose activity, negative = inhibition, hits mostly inhibitors. hit rate 0.71% among 290,000; further: nearly all actives have a fitted effect of over 55% in size
Target sequence (A8B2U2 whole entry, looked up): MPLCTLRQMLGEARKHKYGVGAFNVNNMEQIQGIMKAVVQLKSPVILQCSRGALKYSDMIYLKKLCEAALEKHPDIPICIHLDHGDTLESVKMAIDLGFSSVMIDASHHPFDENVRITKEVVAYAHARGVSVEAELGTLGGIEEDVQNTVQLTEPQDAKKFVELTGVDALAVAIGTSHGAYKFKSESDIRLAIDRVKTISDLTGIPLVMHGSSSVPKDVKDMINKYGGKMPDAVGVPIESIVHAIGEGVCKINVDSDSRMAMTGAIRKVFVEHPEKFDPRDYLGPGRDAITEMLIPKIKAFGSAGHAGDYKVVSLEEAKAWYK
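40 nM FBPA preincubated 10 min at RT with compound (up to 57.5 uM final), then substrate plus GAPDH/TPI/NAD/arsenate coupling and diaphorase/resazurin added. Fluorescence read after 20 min at RT, 525/598 nm.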
RE007 growth inh: less growth of the S. pombe RE007 Vpr strain; hit rate 0.21% among 360,000; Potency, µM (titrated, usually from 92.2 µM), inactives show at the top dose activity change, negative = less growth, most hits filed as inhibitors; S. pombe RE007 Vpr strain, BacTiter-Glo ATP luminescence, 24 h; AID 651644; active means well fitted falling curve with a large enough effect; inconclusive means small, poorly fitted or top-dose-only effect; inactive means no such curve, though single readings can be large or run the other way; further: nearly all actives have a fitted effect of over 50% in size
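Fission yeast strain RE007, carrying one chromosomally integrated HIV-1 vpr copy, was seeded at OD 0.01 in PMG+AL medium with 23 nL pinned compound. After 24 h at 30 °C and 99% humidity, viability was read by BacTiter-Glo luminescence.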
Starred values were filed as active, the others as inactive; ? = inconclusive; · = not tested or not shown; [ ] = dose if it differs, or a comment. Unless noted, the call rests on the fitted dose curve; in most records, active means well fitted curve in the direction sought with a large enough effect; inconclusive means small, poorly fitted or top-dose-only effect, or another doubt; inactive means no such curve, though single readings can be large; an effect the other way counts as inactive or inconclusive. Unless noted, on the % scale 0 is the no-effect control and ±100 the full control effect; potency means the concentration at half of the fitted maximal effect.

SMILES	Tb PYK inh	AmpC inh detg	AmpC inh no detg	LmPK inhibitor	FBPA Giardia inh	RE007 growth inh
CSc1nn(Cc2ccccc2C)c(NC(C)=O)c1S(=O)(=O)c1ccc(C)cc1	1%	6%	·	·	·	·
Cc1cc(C)c(S(=O)(=O)NCC(c2ccco2)N2CCN(c3ccccc3)CC2)c(C)c1 (stereo not drawn)	-1%	4%	·	·	·	·
O=C(O)c1ccc(NC2=C/C(=N/S(=O)(=O)c3ccccc3)c3ccccc3C2=O)cc1	-29%	4%	-37%	-15%	?	?
CCC(=O)Nc1ccc(C)cc1-c1nc2ccccc2n(C(C)C(=O)Nc2ccccc2CC)c1=O (stereo not drawn)	5%	25%	·	·	·	·
CCOC(=O)c1cc(-c2ccc(F)cc2)n(CCC(=O)Nc2nc3ccc(OC)cc3s2)c1C	2%[15.4 µM]	0%	·	·	·	·
Oc1ccccc1N=N/C(=N/Nc1ccccc1O)c1ccccc1	-5%	-7%	-33%	·	·	-5%
Cc1ccccc1C1C(C#N)=C(N)N(N(C)C)C2=C1C(=O)CC(C)(C)C2 (stereo not drawn)	2%	-15%	2%	1%	-16%	5%
CCOc1ccccc1C1N=C(c2ccc(OC)cc2)CC(c2ccccc2O)N1 (stereo not drawn)	-3%	7%	32µM*	0%	1%	5%
O=C1NC(=Nc2ccc3ccccc3c2)S/C1=C/c1ccco1	-12%	2%	32µM*	3%	-8%	-30%
Cc1ccc2c(c1)N(C(=O)N1CCC(C(=O)NCCc3ccc(Cl)cc3)CC1)CC(C)O2 (stereo not drawn)	2%	18%	·	·	·	·
CCC(SC1=NCCS1)C(=O)Nc1nnc(-c2ccccc2OC)s1 (stereo not drawn)	2%	1%	10µM*	2%	-11%	-4%
CC(=O)c1cccc(NC(=O)Cc2ccc(NC(=O)N3CCCCc4ccccc43)cc2)c1	-1%	15%	·	·	·	·
C[C@@]1(C(=O)O)NCCc2cc(O)c(O)cc21	·	·	·	·	13µM*	·
C=CCn1c(SCC(=O)c2ccc(O)c(O)c2)nnc1-c1cccc(Cl)c1	-23%	-8%	-23%	·	·	1%
Cc1cc(C)c(S(=O)(=O)/N=C2/C=C(SCC(=O)O)C(=O)c3ccccc32)cc1C	?	1%	16µM*	-1%	16µM*	?
CN(C)CCCC1Sc2ccccc2Sc2ccccc21 (stereo not drawn)	-6%	·	·	·	·	-2%
COc1cccc(C(=O)NCCS(=O)(=O)NCc2ccc3c(c2)OCO3)c1	3%	?	35µM*	·	·	1%
CCN1CCN(C(=O)c2cnn3c(C(F)F)cc(-c4ccc(C)cc4)nc23)CC1	·	-1%	87%	0%	0%	-3%[3.69 µM]
C[C@H](/C=C/[C@H](C)C(C)(C)O)[C@H]1CC[C@H]2/C(=C/C=C3C[C@@H](O)C[C@H](O)C3)CCC[C@]12C	7%	·	·	·	·	·
Cc1[nH]n(-c2ccc([N+](=O)[O-])cc2)c(=O)c1C=NCCN1CCN(C(=O)C(C)C)CC1	-10%	2%	-15%	14µM*	4%	?
CCOc1ccc(C(=O)Nc2cc(C)ccn2)cc1	?	-3%	-10%	?	-1%	40µM*
CCN(CC)c1ccc(S(=O)(=O)Nc2cc(Cl)ccc2Cl)cc1NC(=S)NC(=O)C1CCCC1	-19%	?	25µM*	-2%	-2%	2%
CCOc1ccc(CCNC(=O)Cn2ncc3c([nH]c4ccccc43)c2=O)cc1OCC	1%	10%	·	·	·	·
COc1cccc(N2CCN(C3CC(=O)N(c4ccc(F)c(Cl)c4)C3=O)CC2)c1 (stereo not drawn)	-8%	-2%	88%	9%	-16%	28µM*
Cc1ccccc1OCCn1ccnc1	-5%	0%	-6%	-1%	?	1%
SMILES	Tb PYK inh	AmpC inh detg	AmpC inh no detg	LmPK inhibitor	FBPA Giardia inh	RE007 growth inh
Cc1ccc(-c2cc(C(=O)Nc3ccc(S(=O)(=O)Nc4cc(C)on4)cc3)c3ccccc3n2)c(C)c1	-6%	?	10µM*	9%	4%	10%
O=C(CSc1nc2nc(-c3cccs3)cc(C(F)(F)F)c2c(=O)[nH]1)Nc1ccc(F)c(F)c1	-1%	5%	-40%	0%	15%	19%
CSCCC(NC(=O)c1cccc([N+](=O)[O-])c1)c1nc2ccccc2[nH]1 (stereo not drawn)	-18%	-3%	20µM*	0%	-1%	5%
CCn1cc(S(=O)(=O)c2cc(C)cc(C)c2)c(=O)c2cc(F)c(N3CCN(c4ccccc4)CC3)cc21	-7%	-4%	·	·	·	·
COC(=O)c1scc(-c2ccc(C)cc2)c1S(=O)(=O)N1CCN(c2cccc(OC)c2)CC1	3%	36%	·	·	·	·
COc1ccc(C(=O)NCC(=O)NC2=NCCS2)cc1	1%	?	35µM*	-1%	-3%	5%
COc1ccc(-c2n[nH]c(=S)n2CC(C)C)cc1	?	1%	-20%	28µM*	1%	-4%
CCOC(=O)COc1ccc2c(C)c(CCN(CC)CC)c(=O)oc2c1	21%	·	·	·	·	·
Cc1cc(-c2ccc(C)c(S(=O)(=O)Nc3cccc(C#N)c3)c2)on1	-4%	2%	·	·	·	·
O=C(Nc1nccs1)c1ccc(-c2ccc(Cl)cc2Cl)o1	6%	8%	-53%	0%	7%	5%
Oc1cccc(/C=N/NC(=S)Nc2cccnc2)c1O	?	-4%	32µM*	-9%	-12%	-6%
Cc1ccc(/C=C/c2nc3ccccc3[nH]2)cc1	?	2%	·	·	·	·
Cc1ccc(Cl)cc1N1CCN(S(=O)(=O)c2ccc3c(c2)NC(=O)C(C)C(=O)N3)CC1 (stereo not drawn)	0%	-5%	11µM*	2%	11%	2%
N#CCC(=O)Nc1sc2c(c1C(N)=O)CCCC2	-3%	0%	-40%	7%	?	5%
CC(=O)c1cc2c(cc1N/C(=N/S(=O)(=O)c1ccc(F)cc1)c1ccccc1)OCO2	-8%	1%	·	·	·	·
Cc1occc1C(=O)N/N=C/c1ccc(N(C)C)cc1	?	7%	-18%	10µM*	-1%	?
Cc1nnc(NC(=O)CSc2nnc(Cc3cccn3C)n2C)s1	2%	5%	32µM*	2%	-8%	0%
CCOC(=O)CC(=O)CSc1ccc2nnc(-c3ccccc3)n2n1	-9%	2%	0.16µM*	8%	4%	11%
O=C(NCCN1CCOCC1)c1ccc2c(c1)N(Cc1ccc(F)cc1)C(=O)CS2	1%	?	45µM*	4%	3%	-4%
Cc1ccc(O)c(-c2cc3ccccc3[nH]2)c1	6%	?	-39%	-4%	?	35µM*
Cc1ccc(C)c(NC(=O)CCc2nc3cccnc3n2Cc2cccs2)c1	-2%	-4%	·	·	·	·
N#CC1(NC(=O)COC(=O)c2ccccc2[N+](=O)[O-])CCCCC1	-15%	-2%	-8%	·	·	-2%
CCOC(=O)Cn1c(=NC(=O)CSC(C)=O)sc2cc(F)ccc21	-3%	?	35µM*	2%	1%	15%
O=C1NC(=Nc2ccc(O)cc2)S/C1=C/c1ccco1	-15%	0%	10µM*	5%	-4%	-9%
